A selection: hits, their analogues and other compounds. The true share with any hit is near 9.2%.
ELG1 DNA repair: qHTS screen for small molecules that inhibit ELG1-dependent DNA repair in human embryonic kidney (HEK293T) cells expressing luciferase-tagged ELG1; HEK293T ELG1-luciferase reporter, luminescence, 16 h; DNA damage induced by 5-fluorouridine; Potency, µM (top dose mostly 46.1 µM), usual class: inhibitors; 330,000 compounds, 2.3% hits; AID 504467, 2011; also: nearly all actives have a fitted effect of over 55% in size
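HEK293T cells expressing luciferase-tagged ELG1 (2,000/well) received 5-Fluorouridine plus compound or DMSO for 16 hr at 37 °C. Luciferase was read by ONE-Glo luminescence after 30 min at room temperature.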
SMN2 splice enh: qHTS Assay for Enhancers of SMN2 Splice Variant Expression; HEK293 SMN2-luciferase splicing reporter, luminescence, 30-36 h; 210,000 compounds, 2.8% hits; AID 1458, 2008; Potency, µM (highest dose often 46.1 µM), most hits filed as activators; also: nearly all actives have a fitted effect of over 55% in size
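HEK293 cells carry an SMN2 […]–luciferase reporter in which exon 7 inclusion puts luciferase in frame. Cells were plated 10-12 h before compound addition, then incubated 30-36 h at 37C. ONE-Glo luminescence was read; sodium butyrate at 4.5 mM final served as control.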
Rab9 promoter act: qHTS Assay for Rab9 Promoter Activators; Huh7 Rab9 promoter-luciferase reporter, luminescence, 24 h; Potency, µM (titrated, usually from 9.22 µM), actives largely listed as activators; 320,000 compounds, 2.8% hits; also: nearly all actives have a fitted effect of over 60% in size
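Quantitative HTS format; Huh7 Rab9-luciferase reporter cells (1500/well) receive compound 2 h post-plating, incubate 24 h at 37 °C, then get luciferase reagent for 10 min before luminescence reading.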
NPC1 prom act: qHTS Assay for NPC1 Promoter Activators; AID 485313, 2010; 320,000 compounds, 2.4% hits; Potency, µM (highest dose often 9.22 µM), hits mostly activators; Huh7 NPC1 promoter luciferase reporter, 24 h; also: nearly all actives have a fitted effect of over 60% in size
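Luciferase expression driven by the NPC1 promoter was measured in stably transfected Huh7 cells after a 24 h compound incubation, using a luciferase reagent and a luminescence read.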
FLuc counter: qHTS profiling assay for firefly luciferase inhibitor/activator using purifed enzyme and Km concentrations of substrates (counterscreen for miR-21 project); purified FLuc, Km substrates, luminescence inhibition; 360,000 compounds, 6.9% hits; Potency, µM (highest dose often 57.5 µM), usual class: inhibitors; AID 588342, 2011; also: nearly all actives have a fitted effect of over 55% in size
Target sequence (P08659 whole entry, looked up): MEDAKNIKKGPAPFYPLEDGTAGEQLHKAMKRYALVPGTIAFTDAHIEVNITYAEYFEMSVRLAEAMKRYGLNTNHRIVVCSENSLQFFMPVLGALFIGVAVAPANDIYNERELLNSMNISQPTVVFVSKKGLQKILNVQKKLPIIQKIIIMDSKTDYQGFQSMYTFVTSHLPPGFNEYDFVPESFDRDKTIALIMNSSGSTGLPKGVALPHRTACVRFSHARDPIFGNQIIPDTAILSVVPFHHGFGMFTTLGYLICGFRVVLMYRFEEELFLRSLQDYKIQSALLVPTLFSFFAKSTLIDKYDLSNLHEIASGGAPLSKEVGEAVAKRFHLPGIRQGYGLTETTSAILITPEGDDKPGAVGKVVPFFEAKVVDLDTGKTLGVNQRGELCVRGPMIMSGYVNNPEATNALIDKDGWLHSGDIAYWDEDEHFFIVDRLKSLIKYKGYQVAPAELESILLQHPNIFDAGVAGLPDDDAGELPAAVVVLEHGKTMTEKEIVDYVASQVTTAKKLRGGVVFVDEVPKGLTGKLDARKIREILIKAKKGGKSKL
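Biochemical qHTS of compounds, final roughly 60 µM downward over six points, against 10 nM purified firefly luciferase using Km concentrations of substrates (10 uM D-luciferin, 10 uM ATP) in Tris acetate pH 7.5 buffer; luminescence output.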
ELG1 genotoxic: qHTS screen for small molecules that induce genotoxicity in human embryonic kidney (HEK293T) cells expressing luciferase-tagged ELG1 | HEK293T ELG1-luciferase reporter, luminescence, 16 h | AID 504466, 2011 | 330,000 compounds, 1.3% hits | Potency, µM (doses to about 46 µM), most hits filed as activators; also: nearly all actives have a fitted effect of over 60% in size
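Luminescence read-out: rising ELG1-luciferase signal, reflecting elevated ELG1 protein under genetic stress, flags genotoxic compounds. Cells were treated for 16 hr at 37 °C before ONE-Glo detection.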
A number is an active result; . = inactive; ? = inconclusive; / = no result shown; [ ] = remark or other dose. Calls follow the shape of the dose curve; as a rule, active = well fitted curve in the direction sought with a large enough effect; inconclusive = small, poorly fitted or top-dose-only effect, or another doubt; inactive = no such curve, though single readings can be large; an effect the other way counts as inactive or inconclusive.

SMILES	ELG1 DNA repair	SMN2 splice enh	Rab9 promoter act	NPC1 prom act	FLuc counter	ELG1 genotoxic
O=C(CSc1nnc2[nH]c(=O)cc(-c3ccccc3)n12)Nc1cc(C(F)(F)F)ccc1Cl	/	/	/	/	0.21µM	/
CCOC(=O)c1oc2ccccc2c1N	?	.	.	.	.	.
Fc1cccc(Cl)c1Cn1nnc(-c2ccc3c(c2)OCO3)n1	?	12.6µM	?	?	12µM	?
CC(C)(C)c1ccc(-c2noc(CCC(=O)Nc3cccnc3)n2)cc1	.	/	.	.	1.69µM	?
Cc1ccc(C(=O)/C=C2\NCCNC2=O)cc1	?	2.8µM	0.89µM	1.4µM	5.4µM	?
COC(=O)c1ccc2nc(NC(=O)C3CC3)sc2c1	?	/	?	2.24µM	19µM	?
CCN=c1scc(C)n1/N=C/c1ccsc1	?	?	3.2µM	3.2µM	17µM	?
CC(=O)O/N=C/c1c(C)c(C=O)n2ccccc12	.	.	.	.	.	.
Cc1ccc(CS(=O)(=O)Cc2ccc(C(=O)NC3CCCC3)o2)cc1	.	/	.	.	.	.
CC(C)(C)c1ccc(-c2noc(CCC(=O)NCC3CCCO3)n2)cc1 (stereo not given)	?	.	.	.	1.9µM	.
Fc1ccc(CSc2nnc(-c3ccncc3)o2)cc1	?	.	.	.	.	.
Cc1ccc(-c2cc(C(=O)N3CCN(c4ccc(O)cc4)CC3)c3ccccc3n2)cc1	?	/	/	/	/	.
O=C(OCC(=O)N(CCc1ccccc1)Cc1ccccc1)c1cc(S(=O)(=O)N2CCOCC2)ccc1F	.	/	.	.	.	.
COc1ccc(NC(=O)c2cc(-c3ccc(C)o3)nc3ccccc23)cc1OC	14.6µM	.	?	.	0.953µM	.
O=c1[nH]cnc2cc(-c3ccc(Br)cc3)sc12	?	/	2.8µM	2.5µM	7.6µM	?
O=C(NNC1=NS(=O)(=O)c2ccccc21)c1ccc(Cl)cc1	?	.	?	?	3.4µM	.
Cc1cc(C(=O)N/N=C/c2c(C)nn(-c3ccccc3)c2C)n[nH]1	?	/	.	.	17µM	.
COCC(COS(N)(=O)=O)Cc1ccccc1 (stereo not given)	.	/	.	.	.	.
COc1cc(-c2cc(C(=O)Nc3ccncc3)c3ccccc3n2)cc(OC)c1OC	6.51µM	/	.	.	.	.
Cc1ccc(NC(=O)c2sccc2C)nc1	?	/	0.5µM	0.89µM	12µM	2.9µM
COc1ccc(S(=O)(=O)c2cnc3ccc(OC)cc3c2N2CCC3(CC2)OCCO3)cc1	23.1µM	.	.	.	.	.
Cc1[nH]n(-c2ccccc2)c(=O)c1N=Nc1ccccc1C(=O)O	.	/	.	.	17µM	.
COc1ccc(OCC(=O)Nc2c3c(nn2-c2ccc(OC)cc2)CS(=O)(=O)C3)cc1	.	/	.	.	.	.
O=C(Nc1nc(-c2ccccc2)cs1)c1ccco1	?	/	?	?	15µM	.
CCOCC(=O)Nc1nc2ccccc2s1	?	14µM	?	3.2µM	24µM	?
SMILES	ELG1 DNA repair	SMN2 splice enh	Rab9 promoter act	NPC1 prom act	FLuc counter	ELG1 genotoxic
COc1ccc(NC(=O)n2ncc3c(C)cccc32)cc1OC	?	/	3.2µM	2.2µM	1.9µM	?
Cc1nn(C)cc1/C=C(/C#N)C(N)=O	.	.	.	.	.	.
CCOc1ccc2nc(NS(=O)(=O)Cc3ccccc3)sc2c1	?	.	.	.	26.9µM	20.6µM
COc1ccc(NC(=S)N2CCCCC2c2cccnc2)cc1 (stereo not given)	.	/	.	.	16.9µM	.
COc1ccc(C(=O)N/N=C/c2ccc(SC)cc2)cc1	.	.	.	.	6.7µM	.
CC1(C)CC(=O)C(C2C3=C(CC(C)(C)CC3=O)OC3=C2C(=O)CC(C)(C)C3)=C(O)C1	.	/	.	.	.	.
COc1ccccc1N1CCN(C(=O)c2ccc(CSc3ccccc3)cc2)CC1	23.1µM	.	.	.	.	.
COc1ccc(NC(=O)CC2Oc3ccc(C)cc3NC2=O)cc1Cl (stereo not given)	/	.	/	/	.	/
CC(=O)Nc1ccc(NC(=O)C/C(C)=N/NC(N)=S)cc1	.	.	.	.	.	.
COc1ccc(-n2c(-c3ccc(C)cc3)cc3c2CC(C)(C)CC3=O)cc1Cl	/	.	/	/	.	/
Cc1nc2ccccc2c2oc(C(=O)Nc3ccc(C(C)C)cc3)cc12	23µM	.	.	.	.	.
CCOc1ccc(NC(C(=O)Nc2cccc(C(C)=O)c2)c2ccccc2)cc1 (stereo not given)	.	.	.	.	.	.
Cc1cc(C)n(-c2nc3ccccc3nc2Nc2cccc(C)c2C)n1	/	.	/	/	.	/
Cc1ccc(C)c(NC(=O)c2cc3ccccc3o2)c1	?	/	4µM	?	13µM	.
COc1ccc(CCNC(=O)C(=O)NCC2OCCN2S(=O)(=O)c2ccc3c(c2)OCCO3)cc1OC (stereo not given)	12µM	/	.	.	.	.
Cc1cc(C)c(O)c(-c2cc(C(=O)Nc3cccnc3)[nH]n2)c1	20.6µM	/	.	.	19µM	.
COC(=O)Cn1c(O)c(N=NC(=O)c2ccc3c(c2)OCO3)c2ccccc21	?	/	.	?	0.95µM	.
C#CCSc1nnc(-c2ccc(C)cc2)o1	?	13µM	2.2µM	3.5µM	7.6µM	23µM
CS(=O)(=O)N1CCN(C(=O)Cc2ccccc2Cl)CC1	.	.	.	.	.	.
CCCC(C(=O)Nc1ccncc1)c1ccccc1 (stereo not given)	.	/	.	.	.	.
COc1ccc(C(NC(=O)C(C)C)c2ccc3cccnc3c2O)cc1 (stereo not given)	2.3µM	/	.	.	.	.
O=C(Nc1ccc(-c2cn3c(n2)SCC3)cc1)c1ccc2c(c1)OCO2	?	.	?	.	?	.
O=C(/C=C/c1ccc(Cl)cc1)Nc1ccc(CN2CCOCC2)cc1	?	.	.	.	?	.
O=C(Nc1cc2c(cc1Cl)OCCCO2)c1ccc(F)cc1	?	7.9µM	2.8µM	?	12µM	?
O=C(CN1C(=O)COc2ccc(S(=O)(=O)N3CCOCC3)cc21)N1CCN(c2ccc(F)cc2)CC1	/	.	/	/	.	/
Cc1cn2c(nc(=O)c3cccnc32)s1	.	.	.	.	.	.
CC12CCC3C(CC3(C)C)C(C)(CCC1=O)O2 (stereo not given)	/	.	/	/	/	/
